Measured values as given in PubChem BioAssay (NCATS).
Inconclusive results are not listed. Activity calls are given as the source filed them. The call rests on the fitted dose curve; in most records, active means well fitted inhibition curve with a large enough effect; inconclusive means small, poorly fitted or top-dose-only effect; inactive means flat fitted curve, though single readings scatter.

How the values were obtained:
Experiment in all cases: Cytotoxic Profiling of Annotated Libraries Using Quantitative High-Throughput Screening (AID 1296008); further: nearly all actives have a fitted effect of over 60% in size
Settings in all cases: Five cell lines viability, CellTiter-Glo ATP luminescence, 48-72 h; max response: active compounds read low
CRL-7250 = normal cell line; test system: CRL-7250
Method in brief: (§1)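 Cytotoxicity was measured as CellTiter-Glo ATP luminescence, read after 10 min at room temperature. Compound treatment of the cells lasted 48 or 72 hr at 37 degrees Celsius in a qHTS format.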

HaCat = test system: HaCat
Method in brief: as §1

KB-3-1 = test system: KB-3-1
Method in brief: as §1

NIH3T3 = test system: NIH3T3
Method in brief: as §1

Measured: max response
On the % scale 0 is the no-effect control and ±100 the full control effect.

C[C@@H]1CC[C@]2(C(=O)O)CC[C@]3(C)C(=CCC4[C@@]5(C)CC[C@H](O)[C@](C)(C(=O)O)C5CC[C@]43C)C2[C@]1(C)O (stereo partly drawn)
inactive: CRL-7250 -2.08% | HaCat 4.55% | KB-3-1 0.684% | NIH3T3 -24.1%

C=C1C(=O)O[C@@H]2/C=C(/C)[C@@H](OC(C)=O)C/C=C(\C)C[C@@H](OC(=O)/C(=C/CO)CO)[C@@H]12
inactive: CRL-7250 3.05% | HaCat -3.88% | KB-3-1 | NIH3T3 0.581%

CCCC(CCC)C(=O)NCc1ccc2c(cnn2-c2ccccc2OC)c1
inactive: CRL-7250 -29.2% | HaCat 3.89% | KB-3-1 -13.4% | NIH3T3 0.011%

O=C1Nc2ccccc2-c2nc3ccccc3c(=O)n2-c2c(O)cccc21
inactive: CRL-7250 3.48% | HaCat -26.5% | KB-3-1 0.451% | NIH3T3 1.73%

C[C@H]1CO[C@@H]2Cn3cc(C(=O)NCc4ccc(F)cc4F)c(=O)c(O)c3C(=O)N12
inactive: CRL-7250 -9.56% | HaCat 1.95% | KB-3-1 -18.7% | NIH3T3 2.62%

C[C@@H](NC(=O)[C@H](O)c1cc(F)cc(F)c1)C(=O)N[C@@H]1C(=O)N(C)c2ccccc2-c2ccccc21
inactive: CRL-7250 0.116% | HaCat -11.4% | KB-3-1 5.92% | NIH3T3 -0.195%

COCC(c1ccc(C(F)(F)F)cc1)N1CCN(C2(C)CCN(C(=O)c3c(C)ncnc3C)CC2)CC1C (stereo not drawn)
inactive: CRL-7250 4.87% | HaCat -10.9% | KB-3-1 8.07% | NIH3T3

CC(C)/C=C1\NC(=O)C(C(C)C)n2c1nc1ccccc1c2=O (stereo not drawn)
inactive: CRL-7250 2.92% | HaCat -9.75% | KB-3-1 -2.24% | NIH3T3 -0.19%

COc1ccc(NC(=O)C2C[C@H](C)CC[C@H]2C(C)C)cc1 (stereo partly drawn)
inactive: CRL-7250 | HaCat -2.17% | KB-3-1 | NIH3T3 -6.73%

CC(=O)OC/C(=C/C(=O)O)CC[C@@H]1C(C=O)=CC[C@@H]2C(C)(C)CCC[C@@]12C
inactive: CRL-7250 4.87% | HaCat 3.05% | KB-3-1 3.67% | NIH3T3 3.58%

COc1ccc(Sc2ccc(NC(=O)c3ccccc3Cl)cc2C#N)cc1
inactive: CRL-7250 -14.2% | HaCat -11.3% | KB-3-1 -1.86% | NIH3T3 -6.24%

COc1cc2c(cc1O)C1(Cc3ccc4c(c3C1O)OCO4)[N+](C)([O-])CC2 (stereo not drawn)
inactive: CRL-7250 | HaCat -20.1% | KB-3-1 | NIH3T3 -2.31%

CC(C)(Cc1ccccc1)NCC(O)c1ccc(O)c(NS(C)(=O)=O)c1 (stereo not drawn)
inactive: CRL-7250 0.0508% | HaCat 2.45% | KB-3-1 -4.4% | NIH3T3 0.817%

COc1cc(/C=N\NC(=O)c2ccc3c(c2)OCO3)ccc1OCc1ccccc1
inactive: CRL-7250 3.71% | HaCat -3.21% | KB-3-1 -9.36% | NIH3T3 0.687%

N#Cc1ccc(COC[C@H]2O[C@@H](n3c(NCc4ccc(Cl)c(Cl)c4)nc4c(N)ncnc43)[C@H](O)[C@@H]2O)cc1
inactive: CRL-7250 | HaCat -23% | KB-3-1 2.86% | NIH3T3 -0.0303%

C/C=C(\C)C(=O)OC1C(C)C2(O)C(C=C(CO)CC3(O)C(=O)C(C)=CC32)C2C(C)(C)C12OC(=O)C(C)C (stereo not drawn)
inactive: CRL-7250 -36% | HaCat -1.92% | KB-3-1 -0.0958% | NIH3T3 1.03%

COc1ccc(CNCc2cccc3ccccc23)cc1
inactive: CRL-7250 | HaCat -12.6% | KB-3-1 3.07% | NIH3T3 -4.32%

CN(C)CC#CCCC(=O)C(O)(c1ccccc1)C1CCC1 (stereo not drawn)
inactive: CRL-7250 4.04% | HaCat 3% | KB-3-1 7.92% | NIH3T3 -1.12%

O=C(N[C@H](Cc1cscn1)C(=O)N[C@@H](CC1CCCCC1)[C@@H](O)[C@@H](O)C1CC1)c1nc2ccccc2[nH]1
inactive: CRL-7250 0.844% | HaCat -14.3% | KB-3-1 -12.2% | NIH3T3 -17.1%

CC1(C=O)CCCC2(C)C1CCC13CC(CO)C(CCC12)C3 (stereo not drawn)
inactive: CRL-7250 | HaCat 3.29% | KB-3-1 7.38% | NIH3T3 -4.47%

C[C@@H]1C[C@H]2O[C@@]3(O[C@@H]2C(C)(C)O)C(O)[C@@]2(C)C4CCC5C(C)(C)[C@@H](O[C@H]6OC[C@H](O)[C@@H](O)[C@@H]6O)CC[C@@]56C[C@@]46CC[C@]2(C)C13 (stereo partly drawn)
inactive: CRL-7250 1.57% | HaCat -16.2% | KB-3-1 -6.46% | NIH3T3 -0.0399%

C[C@@H]1O[C@@H](O[C@H]2[C@H](O[C@H]3CC[C@@]4(C)C(CC[C@]5(C)C4C=C[C@]46OC[C@@]7(CCC(C)(C)C[C@H]74)[C@@H](O[C@@H]4O[C@@H](C)[C@H](O)[C@@H](O)[C@H]4O)C[C@]65C)[C@]3(C)CO)O[C@H](CO)[C@@H](O)[C@@H]2O[C@@H]2O[C@H](CO)[C@@H](O)[C@H](O)[C@H]2O)[C@H](O)[C@H](O)[C@H]1O (stereo partly drawn)
inactive: CRL-7250 -7.16% | HaCat -9.32% | KB-3-1 -1.23% | NIH3T3 -25.1%
